Results taken from PubChem BioAssay AID1159580 (chemical genetic matrix, 2015).
Among all 5,500 compounds or so, about 2,000 (36%) were called active. Another 18% or so got no clear call; they are omitted. Rule as the data show it: active = normalized growth mostly below about 0.91 (no sharp cut-off); inconclusive = no clear call, values can overlap the other calls; inactive = mostly above about 0.92. The list shows a part of the results.

Test: chemical genetic growth profiling, strain panel (AID 1159580);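 also: tested at 20 µM; growth read once vehicle control cultures reached saturation at 30 °C; 1 = growth at the plate median or of vehicle wells; lower values mean less growth of the strain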
Conditions: S. cerevisiae deletion strains, growth OD

Measured: normalized growth

CCN1CCC[C@H]1CNC(=O)c1c(OC)ccc(I)c1O
inactive: locus YAL040C, strain CLN3, stronger effect = lower value 1.01 | locus YCL061C, strain MRC1 (second series), stronger effect = lower value 1 | locus YDR150W, strain NUM1, stronger effect = lower value 0.986 | locus YDR363W, strain ESC2, stronger effect = lower value 1.01 | locus YER002W, strain NOP16, stronger effect = lower value 0.996 | locus YGR229C, strain SMI1, stronger effect = lower value 0.92 | locus YJR075W, strain HOC1, stronger effect = lower value 0.984 | locus YMR307W, strain GAS1, stronger effect = lower value 1 | locus YNL175C, strain NOP13, stronger effect = lower value 1 | locus YNL197C, strain WHI3, stronger effect = lower value 1.02 | locus YNL224C, strain SQS1, stronger effect = lower value 1.01 | locus YNL322C, strain KRE1, stronger effect = lower value 0.996 | locus YOR083W, strain WHI5 (second series), stronger effect = lower value 0.974 | locus YPL055C, strain LGE1, stronger effect = lower value 0.972 | locus YPL241C, strain CIN2, stronger effect = lower value 0.998
